Only a selection was taken, and hits are over-represented in it overall.
IDE exosite inh: exo-site inhibitors of human IDE, primary screen, biochemical, fluorescence anisotropy, probe displacement. AID 1259349, 2017. actives 6.3% (n = 17,000). z-score at 20 µM. purified IDE, FL-6b probe fluorescence polarization; active compounds read low;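 active = z-score of -3 or lower, meaning strong loss of probe binding signal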;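 note: His-tagged human IDE residues 42-1019 made in E. coli with 30 nM FL-6b probe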
Target sequence (P14735 42-1019 limits assumed): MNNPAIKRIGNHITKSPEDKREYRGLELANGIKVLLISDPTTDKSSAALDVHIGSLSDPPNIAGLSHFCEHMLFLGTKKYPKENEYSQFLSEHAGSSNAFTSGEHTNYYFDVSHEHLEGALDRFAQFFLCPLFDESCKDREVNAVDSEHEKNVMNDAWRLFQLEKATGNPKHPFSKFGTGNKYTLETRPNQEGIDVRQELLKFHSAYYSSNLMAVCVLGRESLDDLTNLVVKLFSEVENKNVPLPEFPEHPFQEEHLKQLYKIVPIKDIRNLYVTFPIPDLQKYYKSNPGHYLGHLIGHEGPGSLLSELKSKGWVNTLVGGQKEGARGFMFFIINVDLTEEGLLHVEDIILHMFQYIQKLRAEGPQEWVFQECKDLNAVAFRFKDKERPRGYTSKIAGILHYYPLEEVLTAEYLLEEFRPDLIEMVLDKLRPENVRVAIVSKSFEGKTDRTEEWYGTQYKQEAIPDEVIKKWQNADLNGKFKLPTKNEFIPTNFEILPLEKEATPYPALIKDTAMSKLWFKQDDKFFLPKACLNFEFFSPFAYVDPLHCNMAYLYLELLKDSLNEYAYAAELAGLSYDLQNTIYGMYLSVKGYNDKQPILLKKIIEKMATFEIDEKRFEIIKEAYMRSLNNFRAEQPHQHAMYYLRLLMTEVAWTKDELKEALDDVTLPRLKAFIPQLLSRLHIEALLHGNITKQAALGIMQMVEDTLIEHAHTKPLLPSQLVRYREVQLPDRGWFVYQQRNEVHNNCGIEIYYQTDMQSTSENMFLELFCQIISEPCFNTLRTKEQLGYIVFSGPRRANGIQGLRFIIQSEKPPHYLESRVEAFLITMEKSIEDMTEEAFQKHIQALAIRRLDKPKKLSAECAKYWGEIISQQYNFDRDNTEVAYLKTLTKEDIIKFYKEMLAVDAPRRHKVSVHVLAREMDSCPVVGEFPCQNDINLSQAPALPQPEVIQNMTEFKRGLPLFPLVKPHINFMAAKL
Numbers stand for hits; . = inactive.

SMILES	IDE exosite inh
O=C(c1ccc(F)cc1)N1CC(=O)N2[C@H](CO)[C@@H](c3ccc(-c4ccccc4)cc3)[C@H]2C1	.
COc1ccc(C#Cc2ccc([C@@H]3[C@@H](CO)N4C(=O)CN(C(=O)c5cccnc5)C[C@H]34)cc2)cc1	.
COc1ccc(C#Cc2ccc([C@@H]3[C@H]4CN(C(=O)NC(C)C)CC(=O)N4[C@H]3CO)cc2)cc1	.
O=C(c1ccccn1)N1CC(=O)N2[C@@H](CO)[C@@H](c3ccc(C#CCc4ccccc4)cc3)[C@@H]2C1	-4.7
CC(C)C#Cc1ccc([C@@H]2[C@@H](CO)N3CCCCN(C(=O)NC(C)C)C[C@H]23)cc1	.
O=C(c1ccc2c(c1)OCO2)N1CC(=O)N2[C@@H](CO)[C@@H](c3ccc(C#Cc4ccccc4)cc3)[C@@H]2C1	-5.2
COc1ccc(-c2ccc([C@@H]3[C@@H](CO)N4C(=O)CN(C(=O)NC(C)C)C[C@H]34)cc2)cc1	.
CCCNC(=O)N1[C@H](CO)[C@H](c2ccc(/C=C/c3ccccc3)cc2)[C@@H]1C#N	.
CCCC#Cc1ccc([C@@H]2[C@@H](CO)N3C(=O)CN(C(=O)NCCC)C[C@@H]23)cc1	.
Cn1cnc(S(=O)(=O)N2CCCCN3[C@H](CO)[C@@H](c4ccc(-c5ccccc5F)cc4)[C@H]3C2)c1	.
O=C(C[C@H]1CC[C@@H]2[C@H](COC[C@@H](O)CN2C(=O)Nc2ccc(F)cc2)O1)NC1CCC1	.
COc1ccc(-c2ccc([C@@H]3[C@@H](C#N)N(C(=O)NC4CCCCC4)[C@H]3CO)cc2)cc1	.
COc1cccc(S(=O)(=O)N2CC[C@@H]3[C@@H](CO)Nc4ccc(C#Cc5cccnc5)cc4[C@@H]32)c1	.
CCC(=O)N1[C@H](C#N)[C@H](c2ccccc2-c2ccccc2)[C@H]1CO	.
N#C[C@H]1[C@@H](c2ccc(C#CC3CCCCC3)cc2)[C@H](CO)N1C(=O)c1cccc(F)c1	.
O=C(CN1CCOCC1)N1CC(=O)N2[C@H](CO)[C@@H](c3ccc(/C=C/c4ccccc4)cc3)[C@@H]2C1	-4.39
CC[C@@H]1C/C=C\C[C@H](c2ccccc2)NC(=O)CCC(=O)N1	.
CC(=O)N1CCCCN2[C@H](CO)[C@H](c3ccc(C#Cc4ccccc4F)cc3)[C@@H]2C1	-4.9
CCCNC(=O)N1[C@H](CO)[C@@H](c2ccccc2-c2cccc(C)c2)[C@@H]1C#N	.
COc1ccccc1CNC(=O)C[C@@H]1C=C[C@@H](NC(=O)CC2CC2)[C@@H](CO)O1	.
O=C(Nc1ccc(F)cc1)N1CC(=O)N2[C@H](C1)[C@H](c1ccc(C#Cc3ccccc3)cc1)[C@@H]2CO	.
CN1CCN(C(=O)C[C@@H]2CC[C@@H]3[C@H](COC[C@@H](O)CN3C(=O)c3ccccc3F)O2)CC1	.
C[C@@H]1CN([C@H](C)CO)C(=O)c2ccccc2-c2ccccc2CO[C@H]1CN(C)S(=O)(=O)c1cccs1	.
OC[C@H]1[C@@H](c2ccc(-c3ccc(F)cc3)cc2)[C@H]2CN(CCC(F)(F)F)CCCCN21	.
Cc1ccccc1-c1ccc([C@@H]2[C@@H](CO)N3C(=O)CN(C(=O)Nc4ccccc4)C[C@H]23)cc1	-6.1
SMILES	IDE exosite inh
O=C1CN(Cc2ccccc2)C[C@H]2[C@H](c3ccc(-c4ccccc4F)cc3)[C@H](CO)N12	.
COc1ccc(C#Cc2ccc([C@@H]3[C@H](CO)N4CCCCN(C(=O)Nc5ccccc5F)C[C@@H]34)cc2)cc1	.
O=C(Nc1ccc(F)cc1)N1CCCCN2[C@H](CO)[C@@H](c3ccc(C#Cc4ccccc4)cc3)[C@@H]2C1	.
OC[C@@H]1[C@H](c2ccc(-c3cccnc3)cc2)[C@@H]2CN(CC3CC3)CCCCN12	.
Cc1cccc(-c2ccc([C@@H]3[C@H]4CN(C(=O)c5ccc6c(c5)OCO6)CCCCN4[C@H]3CO)cc2)c1	.
COc1ccc(NC(=O)N2CC(=O)N3[C@H](CO)[C@H](c4ccc(-c5ccc(C)cc5)cc4)[C@@H]3C2)cc1	.
COc1ccccc1-c1ccc([C@@H]2[C@H]3CN(C(=O)NC4CCCC4)CCCCN3[C@H]2CO)cc1	-12.2
CN(C)C(=O)c1ccc(-c2ccccc2[C@@H]2[C@@H](C#N)N(C(=O)C3CCC3)[C@H]2CO)cc1	.
CCC(=O)N1CCCCN2[C@@H](CO)[C@H](c3ccc(-c4ccc(F)cc4)cc3)[C@@H]2C1	.
COc1cccc(CN2[C@@H]3CNC[C@H]2C3c2ccc(-c3ccc(C#N)cc3)cc2)c1 (stereo not given in full)	.
C[C@@H]1CCCCO[C@H](CN(C)C(=O)C2CCCCC2)[C@H](C)CN([C@H](C)CO)C(=O)c2cc(NS(=O)(=O)c3ccccc3)ccc2O1	.
COc1ccccc1-c1ccccc1[C@H]1[C@@H](CO)N(C(=O)C2CCC2)[C@H]1C#N	.
OC[C@H]1[C@H](c2ccc(C#Cc3ccccc3)cc2)[C@H]2CN(CC3CCOCC3)CCCCN21	.
COc1ccc(C#Cc2ccc([C@H]3[C@H](CO)N4C(=O)CN(C(C)=O)C[C@@H]34)cc2)cc1	.
CCC(=O)N1CCCCN2[C@H](C1)[C@H](c1ccc(C#Cc3ccccc3F)cc1)[C@@H]2CO	-4.59
Cc1cccc(-c2ccc([C@H]3[C@H]4CN(Cc5cncnc5)CCCCN4[C@H]3CO)cc2)c1	-5.97
O=C(C1CCOCC1)N1CC(=O)N2[C@H](CO)[C@@H](c3ccc(C#Cc4cccc(F)c4)cc3)[C@H]2C1	-4.42
CN1C(=O)c2cc(NC(=O)Nc3ccccc3F)ccc2OC[C@H]2O[C@@H](CC(=O)NCCc3ccncc3)CC[C@H]21	.
O=C(Nc1ccccc1)N1CCCCN2[C@@H](CO)[C@H](c3ccc(C#Cc4ccccc4)cc3)[C@@H]2C1	.
CCCC#Cc1ccc([C@@H]2[C@@H](CO)N3CCCCN(CC4CCOCC4)C[C@@H]23)cc1	.
CCCNC(=O)N1CC2(CCN(C(=O)Nc3cccc(F)c3)CC2)c2c(n(C)c3cc(OC)ccc23)[C@@H]1CO	.
CC(C)CC#Cc1ccc([C@@H]2[C@H]3CN(S(C)(=O)=O)CC(=O)N3[C@H]2CO)cc1	.
OC[C@H]1[C@H](c2ccc(C#Cc3ccccc3F)cc2)[C@H]2CN(CC3CCOCC3)CCCCN21	.
CCCC(=O)Nc1ccc2c(c1)C(=O)N(C)[C@H]1CC[C@@H](CC(=O)N3CCCCC3)O[C@H]1CO2	.
CCC(=O)N1CCCCN2[C@H](CO)[C@H](c3ccc(C#Cc4ccccc4)cc3)[C@@H]2C1	-8.85
SMILES	IDE exosite inh
COc1ccc(NC(=O)N2CCC3(CC2)CN(C(=O)C2CCC2)[C@H](CO)c2c3c3ccc(OC)cc3n2C)cc1	.
C[C@@H]1CN([C@H](C)CO)C(=O)c2cc(NC(=O)Nc3cccc4ccccc34)ccc2O[C@H]1CN(C)S(=O)(=O)c1cccs1	.
O=C(Nc1ccccc1F)N1CCCCN2[C@H](CO)[C@@H](c3ccc(C#Cc4ccccc4)cc3)[C@H]2C1	-4.1
Cc1ccccc1-c1ccc([C@@H]2[C@H](CO)N3CCCCN(CC4CCOCC4)C[C@@H]23)cc1	-5.5
OC[C@H]1[C@H](c2ccc(C#Cc3ccccc3)cc2)[C@@H]2CN(CC3CCOCC3)CCCCN12	-3.58
Cc1cccc(S(=O)(=O)N2CCCCN3[C@H](C2)[C@H](c2ccc(-c4cccnc4)cc2)[C@@H]3CO)c1	.
CCC(=O)N[C@H]1CC[C@H](CC(=O)NCc2ccccc2F)O[C@H]1CO	.
